Several values for one entry are separate records, joined by “and”; a condition that tells them apart may be missing. Equal entries are not always repeated. Where a structure was tested more than once in an assay, its records may differ in their call. Activity calls are given as the source filed them. Where a call stands in place of a potency, no number is given. Unless noted, calls follow the shape of the dose curve; as a rule, active = well fitted curve in the direction sought with a large enough effect in the repeat runs; inconclusive = weak or mixed curves; inactive = no such curve, though single readings can be large; an effect the other way counts as inactive or inconclusive.
Assays:
[1] = qHTS assay to identify small molecule antagonists of the thyroid receptor (TR) signaling pathway - cell viability counter screen (AID 743064); also: nearly all actives have a fitted effect of over 50% in size; also: potency is read from the fitted curve at half-maximal effect
Procedure, shortened: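 GH3.TRE-Luc cells, 4 h pre-plating; cpd + T3 1 nM final; 37 °C 23.5 h; CellTiter-Fluor 30 min; fluorescence read.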

[2] = qHTS assay to identify small molecule antagonists of the thyroid receptor (TR) signaling pathway (AID 743065); also: nearly all actives have a fitted effect of over 55% in size; also: potency is read from the fitted curve at half-maximal effect
Procedure, shortened: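 GH3.TRE-Luc rat pituitary cells (two TREs driving luciferase) were dosed with compound, then stimulated with 1 nM T3 (final) for 23.5 h at 37 C. ONE-Glo luminescence was the read-out, with CellTiter-Fluor fluorescence as the cytotoxicity counter-screen.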

[3] = system: thyroid hormone receptor (rat, GH3 cells); test: qHTS assay to identify small molecule agonists of the thyroid receptor (TR) signaling pathway (AID 743066; calls by dose curve)
[4] = target: Estrogen receptor (Homo sapiens) (UniProt P03372); test: qHTS assay to identify small molecule antagonists of the estrogen receptor alpha (ER-alpha) signaling pathway (AID 743069; active = well fitted curve in the direction sought with a large enough effect in the signal ratio in the repeat runs, not every such curve was filed as active; inconclusive = weak or mixed curves, or effect the other way; inactive = no such curve, though single readings can be large or run the other way; the % refers to the signal ratio; also: potency is read from the fitted curve at half-maximal effect)
Estrogen receptor (Homo sapiens), sequence (P03372 whole entry, looked up): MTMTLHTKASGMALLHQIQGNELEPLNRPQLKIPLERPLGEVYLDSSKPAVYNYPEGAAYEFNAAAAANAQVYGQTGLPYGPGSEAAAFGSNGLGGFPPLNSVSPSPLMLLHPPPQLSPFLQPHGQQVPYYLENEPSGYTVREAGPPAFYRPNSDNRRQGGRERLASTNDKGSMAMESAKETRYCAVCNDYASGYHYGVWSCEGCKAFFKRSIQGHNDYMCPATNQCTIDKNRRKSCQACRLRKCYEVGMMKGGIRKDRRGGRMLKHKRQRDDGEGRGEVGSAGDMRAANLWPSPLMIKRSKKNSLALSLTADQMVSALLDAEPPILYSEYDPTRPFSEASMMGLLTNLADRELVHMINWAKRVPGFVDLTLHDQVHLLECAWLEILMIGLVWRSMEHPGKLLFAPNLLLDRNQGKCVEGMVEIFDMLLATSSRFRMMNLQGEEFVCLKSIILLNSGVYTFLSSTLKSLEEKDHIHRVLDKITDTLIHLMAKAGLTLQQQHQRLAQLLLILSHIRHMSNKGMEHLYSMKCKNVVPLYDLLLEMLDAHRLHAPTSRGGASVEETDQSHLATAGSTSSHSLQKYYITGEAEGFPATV
Procedure, shortened: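 HEK293 ER-alpha-UAS-bla GripTite cells, held overnight in 2% charcoal-stripped FBS, 5,000 cells/well, preincubated 4 h, then compound plus 17beta-estradiol for 18 h at 37C. Beta-lactamase read by LiveBLAzer B/G FRET substrate, 2 h at room temperature.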

[5] = qHTS assay to identify small molecule antagonists of the estrogen receptor alpha (ER-alpha) signaling pathway - cell viability counter screen (AID 743074; calls by dose curve;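 also: HEK293 cells carrying ER-alpha-UAS-bla reporter stimulated with 17beta-estradiol; nearly all actives have a fitted effect of over 45% in size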; also: potency is read from the fitted curve at half-maximal effect)
[6] = target: Estrogen receptor (Homo sapiens) (UniProt P03372); test: qHTS assay to identify small molecule agonists of the estrogen receptor alpha (ER-alpha) signaling pathway (AID 743075; calls by dose curve)
[7] = target: Estrogen receptor (Homo sapiens) (UniProt P03372); test: qHTS assay to identify small molecule agonists of the estrogen receptor alpha (ER-alpha) signaling pathway using the BG1 cell line (AID 743079); settings: BG1Luc4E2 cells, ERE-luciferase agonist, 22 h; activation: at 70.3 µM (top of the series); also: nearly all actives have a fitted effect of over 20% in size
[8] = qHTS assay to identify small molecule antagonists of the estrogen receptor alpha (ER-alpha) signaling pathway using the BG1 cell line (AID 743080; calls by dose curve; also: nearly all actives have a fitted effect of over 25% in size; also: potency is read from the fitted curve at half-maximal effect); settings: BG1Luc4E2 ERE-luciferase antagonist mode, luminescence; activity change, negative = inhibition: at 70.3 µM (top of the series)
Procedure, shortened: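 Antagonist mode: compounds in DMSO were pinned onto BG1-Luc-4E2 cells alongside 17beta-estradiol agonist, incubated 21.5 h, and ERE-driven luciferase measured with ONE-Glo. Cytotoxicity was multiplexed using CellTiter-Fluor fluorescence.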

[9] = qHTS assay to identify small molecule antagonists of the estrogen receptor alpha (ER-alpha) signaling pathway using the BG1 cell line - cell viability counter screen (AID 743081);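 also: compound given together with 17beta-estradiol as the ER stimulus; nearly all actives have a fitted effect of over 45% in size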; also: potency is read from the fitted curve at half-maximal effect
[10] = target: Aromatase (Homo sapiens) (UniProt P11511); test: qHTS assay to identify aromatase inhibitors (AID 743083); also: nearly all actives have a fitted effect of over 55% in size; also: potency is read from the fitted curve at half-maximal effect
Aromatase (Homo sapiens), sequence (P11511 whole entry, looked up): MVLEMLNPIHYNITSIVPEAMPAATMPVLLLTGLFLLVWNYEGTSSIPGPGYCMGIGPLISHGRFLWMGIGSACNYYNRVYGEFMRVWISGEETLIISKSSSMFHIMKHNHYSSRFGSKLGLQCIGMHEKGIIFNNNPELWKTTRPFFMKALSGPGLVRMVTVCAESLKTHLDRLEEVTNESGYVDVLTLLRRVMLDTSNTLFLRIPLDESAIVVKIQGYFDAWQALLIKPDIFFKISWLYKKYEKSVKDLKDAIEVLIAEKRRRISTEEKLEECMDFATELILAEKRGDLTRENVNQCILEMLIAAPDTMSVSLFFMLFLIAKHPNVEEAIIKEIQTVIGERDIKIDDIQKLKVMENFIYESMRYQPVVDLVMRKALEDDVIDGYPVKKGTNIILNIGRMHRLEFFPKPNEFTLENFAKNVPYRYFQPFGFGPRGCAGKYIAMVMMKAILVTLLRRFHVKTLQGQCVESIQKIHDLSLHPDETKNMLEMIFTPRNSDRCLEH

[11] = qHTS assay to identify aromatase inhibitors - cell viability counter screen (AID 743084);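 also: cells stimulated with testosterone during compound exposure; nearly all actives have a fitted effect of over 55% in size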; also: potency is read from the fitted curve at half-maximal effect
[12] = target: Aryl hydrocarbon receptor (Homo sapiens) (UniProt P35869); test: qHTS assay to identify small molecule that activate the aryl hydrocarbon receptor (AhR) signaling pathway (AID 743085);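 also: HG2L7.5c1 human HepG2 liver cells with stably integrated DRE-driven firefly reporter; nearly all actives have a fitted effect of over 15% in size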
Aryl hydrocarbon receptor (Homo sapiens), sequence (P35869 whole entry, looked up): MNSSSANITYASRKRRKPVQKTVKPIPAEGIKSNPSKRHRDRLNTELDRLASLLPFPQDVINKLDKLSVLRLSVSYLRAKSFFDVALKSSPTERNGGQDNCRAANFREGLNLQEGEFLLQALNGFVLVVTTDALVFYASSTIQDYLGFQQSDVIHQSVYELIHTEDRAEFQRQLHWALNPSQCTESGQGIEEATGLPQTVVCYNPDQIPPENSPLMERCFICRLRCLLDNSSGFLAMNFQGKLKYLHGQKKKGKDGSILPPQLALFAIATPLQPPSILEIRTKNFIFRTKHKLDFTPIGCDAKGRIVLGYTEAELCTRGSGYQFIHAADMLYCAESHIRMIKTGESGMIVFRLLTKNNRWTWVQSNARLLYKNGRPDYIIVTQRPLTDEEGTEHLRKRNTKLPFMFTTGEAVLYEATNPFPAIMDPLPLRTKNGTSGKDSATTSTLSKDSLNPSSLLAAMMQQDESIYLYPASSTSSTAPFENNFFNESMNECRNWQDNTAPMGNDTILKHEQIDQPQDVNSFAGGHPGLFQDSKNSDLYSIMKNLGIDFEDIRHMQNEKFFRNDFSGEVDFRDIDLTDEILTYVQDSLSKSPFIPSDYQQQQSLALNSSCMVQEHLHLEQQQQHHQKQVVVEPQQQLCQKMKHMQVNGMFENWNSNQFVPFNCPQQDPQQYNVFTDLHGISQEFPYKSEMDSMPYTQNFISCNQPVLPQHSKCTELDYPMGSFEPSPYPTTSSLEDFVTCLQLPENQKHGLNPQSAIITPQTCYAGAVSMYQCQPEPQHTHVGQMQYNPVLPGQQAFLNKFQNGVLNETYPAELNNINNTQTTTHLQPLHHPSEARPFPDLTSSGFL
Procedure, shortened: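 Luminescence read-out: ONE-Glo reagent, 30 min at room temperature, in HG2L7.5c1 HepG2 reporter cells treated 24 h at 37C. Viability was measured beforehand by CellTiter-Fluor fluorescence after 30 min at 37C.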

[13] = qHTS assay to identify small molecule that activate the aryl hydrocarbon receptor (AhR) signaling pathway - cell viability counter screen (AID 743086); also: nearly all actives have a fitted effect of over 45% in size; also: potency is read from the fitted curve at half-maximal effect
Procedure, shortened: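 HepG2-AhR-luc (HG2L7.5c1) cells, 4000/well, treated 24 h at 37 C with compound; viability measured as CellTiter-Fluor fluorescence after 30 min in the same wells as the luciferase read.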

[14] = target: Peroxisome proliferator-activated receptor gamma (Homo sapiens) (UniProt P37231); test: qHTS assay to identify small molecule agonists of the peroxisome proliferator-activated receptor gamma (PPARg) signaling pathway (AID 743094; active = well fitted activation curve with a large enough effect in the signal ratio in the repeat runs, not every such curve was filed as active; inconclusive = weak or mixed curves, or effect the other way; inactive = no such curve, though single readings can be large or run the other way; the % refers to the signal ratio)
Peroxisome proliferator-activated receptor gamma (Homo sapiens), sequence (P37231 whole entry, looked up): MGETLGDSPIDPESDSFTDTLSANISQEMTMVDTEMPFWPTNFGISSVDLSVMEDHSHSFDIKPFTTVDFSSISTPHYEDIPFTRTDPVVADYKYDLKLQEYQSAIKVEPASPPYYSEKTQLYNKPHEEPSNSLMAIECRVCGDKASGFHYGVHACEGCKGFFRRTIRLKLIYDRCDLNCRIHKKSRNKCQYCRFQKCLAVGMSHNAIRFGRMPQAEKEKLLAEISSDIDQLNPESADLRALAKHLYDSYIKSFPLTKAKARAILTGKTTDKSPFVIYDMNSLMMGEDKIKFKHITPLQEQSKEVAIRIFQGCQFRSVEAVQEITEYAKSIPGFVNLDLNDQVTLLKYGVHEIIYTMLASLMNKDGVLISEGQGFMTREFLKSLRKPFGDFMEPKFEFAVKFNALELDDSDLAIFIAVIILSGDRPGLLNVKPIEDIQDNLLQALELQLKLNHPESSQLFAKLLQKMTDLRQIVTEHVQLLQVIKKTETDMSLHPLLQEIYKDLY
Procedure, shortened: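 Beta-lactamase FRET fluorescence was the read-out after a 1 h room-temperature substrate step, following 17 h compound treatment at 37C of HEK293H cells expressing a UAS-driven bla reporter responsive to PPARg.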

[15] = target: Peroxisome proliferator-activated receptor gamma (Homo sapiens) (UniProt P37231); test: qHTS assay to identify small molecule antagonists of the peroxisome proliferator-activated receptor gamma (PPARg) signaling pathway (AID 743191; calls by dose curve; also: nearly all actives have a fitted effect of over 30% in size)
Procedure, shortened: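 GeneBLAzer PPARg UAS-bla HEK293H cells, 5 h post-plating, exposed to compounds 17 h at 37C. LiveBLAzer B/G FRET substrate added for 1 h at room temperature; beta-lactamase reporter read by fluorescence intensity.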

[16] = qHTS assay to identify small molecule antagonists of the peroxisome proliferator-activated receptor gamma (PPARg) signaling pathway - cell viability counter screen (AID 743194); also: nearly all actives have a fitted effect of over 55% in size; also: potency is read from the fitted curve at half-maximal effect
Procedure, shortened: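 Cytotoxicity counter screen in PPARg-bla HEK293H cells, same wells as reporter assay. Compounds plus 50 nM rosiglitazone (final) for 17 h at 37 C, then viability read by CellTiter-Glo luminescence.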

[17] = qHTS assay for small molecule agonists of the antioxidant response element (ARE) signaling pathway (AID 743202; active = well fitted activation curve with a large enough effect in the signal ratio in the repeat runs, not every such curve was filed as active; inconclusive = weak or mixed curves, or effect the other way; inactive = no such curve, though single readings can be large or run the other way; the % refers to the signal ratio)
Procedure, shortened: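 ARE-bla HepG2 cells (beta-lactamase reporter under the antioxidant response element), plated 5 hours, then exposed to compounds 16 hours at 37 C. LiveBLAzer B/G FRET substrate added for 2 hours at room temperature; fluorescence intensity read.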

[18] = qHTS assay for small molecule agonists of the antioxidant response element (ARE) signaling pathway - cell viability counter screen (AID 743203; calls by dose curve; also: nearly all actives have a fitted effect of over 55% in size; also: potency is read from the fitted curve at half-maximal effect)
Procedure, shortened: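 HepG2 cells carrying ARE-driven beta-lactamase; 2,000 cells/well; 5 hrs plating; compound pinned from DMSO; 16 hrs 37C/5% CO2; CellTiter-Glo added; 30 min RT; luminescence.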

[19] = qHTS assay for small molecule activators of the heat shock response signaling pathway - cell viability counter screen (AID 743209); also: nearly all actives have a fitted effect of over 50% in size; also: potency is read from the fitted curve at half-maximal effect
Procedure, shortened: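 Luminescence from CellTiter-Glo, added after the beta-lactamase FRET read, gave the viability signal. Cells were HSE-bla HeLa treated with DMSO-dissolved compounds for 5 h at 37 C following overnight plating.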

[20] = qHTS assay for small molecule activators of the heat shock response signaling pathway (AID 743210; active = well fitted activation curve with a large enough effect in the signal ratio in the repeat runs, with a control signal flat, not every such curve was filed as active; inconclusive = weak or mixed curves; the % refers to the signal ratio)
Procedure, shortened: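 HSE-bla HeLa cells (beta-lactamase reporter under heat shock response elements), plated overnight, then exposed to compounds 5 h at 37 C; LiveBLAzer B/G FRET substrate added, 2.5 h at room temperature, fluorescence intensity read.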

c1ccc(Sc2ccccc2)cc1
Potency [1]: inactive
Potency [2]: inactive
Potency [3]: inactive
Potency [4]: inactive
Potency [5]: inactive
Potency [6]: inactive
Potency [7]: inactive
Potency [8]: inactive
Potency [9]: inactive
Potency [10]: inactive
Potency [11]: inactive
Potency [12]: inactive
Potency [13]: inactive
Potency [14]: inactive
Potency [15]: inactive
Potency [16]: inactive
Potency [17]: inactive
Potency [18]: inactive

CCCC(CC)CCCCCCCN (stereo not given)
Potency [1]: inactive
Potency [2]: inactive
Potency [3]: inactive
Potency [4]: inactive
Potency [5]: inactive
Potency [6]: inactive
Potency [7]: inactive
Potency [8]: inactive
Potency [9]: inactive
Potency [10]: inactive
Potency [11]: inactive
Potency [12]: inactive
Potency [13]: inactive
Potency [14]: inactive
Potency [17]: inactive
Potency [19]: inactive

CC(C)N=C(N)/N=C(\N)Nc1ccc(Cl)cc1
Potency [1]: inactive
Potency [2]: 2.54 µM (active)
Potency [3]: inactive
Potency [4]: inactive
Potency [5]: inactive
Potency [6]: inactive
Potency [7]: inactive
Potency [8]: inactive
Potency [9]: inactive
Potency [10]: inactive
Potency [11]: inactive
Potency [12]: inactive
Potency [13]: inactive
Potency [14]: inactive
Potency [16]: inactive
Potency [18]: inactive
Potency [20]: inactive

CCCCCCCC/C=C/CCCOC(C)=O
Potency [1]: inactive
Potency [2]: inactive
Potency [3]: inactive
Potency [4]: inactive
Potency [5]: inactive
Potency [6]: inactive
Potency [7]: inactive
Potency [8]: inactive
Potency [9]: inactive
Potency [10]: inactive
Potency [11]: inactive
Potency [12]: inactive
Potency [13]: inactive
Potency [14]: inactive
Potency [15]: inactive
Potency [16]: inactive
Potency [18]: inactive

CC(C)=C1CC[C@@H](C)CC1=O
Potency [1]: inactive
Potency [2]: inactive
Potency [3]: inactive
Potency [4]: inactive
Potency [5]: inactive
Potency [6]: inactive
Potency [9]: inactive
Potency [10]: inactive
Potency [11]: inactive
Potency [12]: inactive
Potency [13]: inactive
Potency [14]: inactive
Potency [15]: inactive
Potency [16]: inactive
Potency [17]: inactive
Potency [18]: inactive
Potency [20]: inactive

O=S(=O)(O)CCCN1CCOCC1
Potency [1]: inactive
Potency [2]: inactive
Potency [3]: inactive
Potency [4]: inactive
Potency [5]: inactive
Potency [6]: inactive
Potency [7]: inactive
Potency [8]: inactive
Potency [9]: inactive
Potency [10]: inactive
Potency [11]: inactive
Potency [12]: inactive
Potency [13]: inactive
Potency [14]: inactive
Potency [16]: inactive
Potency [18]: inactive
Potency [19]: inactive

NCCCCCCNCCCCCCN
Potency [1]: inactive
Potency [2]: inactive
Potency [3]: inactive
Potency [4]: inactive
Potency [5]: inactive
Potency [6]: inactive
Potency [7]: inactive
Potency [8]: inactive
Potency [9]: inactive
Potency [10]: inactive
Potency [11]: inactive
Potency [12]: inactive
Potency [13]: inactive
Potency [14]: inactive
Potency [15]: inactive
Potency [16]: inactive
Potency [18]: inactive
Potency [20]: inactive

COC(=O)CC#N
Potency [1]: inactive
Potency [2]: inactive
Potency [3]: inactive
Potency [4]: inactive
Potency [5]: inactive
Potency [6]: inactive
Potency [7]: inactive
Potency [8]: inactive
Potency [9]: inactive
Potency [10]: inactive
Potency [11]: inactive
Potency [12]: inactive
Potency [13]: inactive
Potency [15]: inactive
Potency [16]: inactive
Potency [17]: inactive
Potency [18]: inactive
Potency [19]: inactive
Potency [20]: inactive

Nc1cc(Cl)c([N+](=O)[O-])cc1O
Potency [1]: 60.6 µM (active)
Potency [2]: inactive
Potency [3]: inactive
Potency [4]: inactive
Potency [5]: inactive
Potency [6]: inactive
Potency [7]: inactive
Potency [8]: inactive
Potency [10]: inactive
Potency [11]: 30.4 µM (active)
Potency [16]: inactive
Potency [18]: inactive
Potency [19]: inactive
Potency [20]: inactive

CC(COC(=O)c1ccccc1)OC(=O)c1ccccc1 (stereo not given)
Potency [1]: inactive
Potency [2]: inactive
Potency [3]: inactive
Potency [4]: inactive
Potency [5]: inactive
Potency [6]: inactive
Potency [8]: inactive
Potency [9]: inactive
Potency [10]: inactive
Potency [11]: inactive
Potency [12]: inactive
Potency [13]: inactive
Potency [14]: inactive
Potency [16]: inactive
Potency [18]: inactive
Potency [19]: inactive
Potency [20]: inactive

C[Si](C)(C)Cl
Potency [1]: inactive
Potency [2]: inactive
Potency [3]: inactive
Potency [4]: inactive
Potency [5]: inactive
Potency [6]: inactive
Potency [7]: inactive
Potency [8]: inactive
Potency [9]: inactive
Potency [10]: inactive
Potency [11]: inactive
Potency [12]: inactive
Potency [13]: inactive
Potency [16]: inactive
Potency [18]: inactive
Potency [19]: inactive
Potency [20]: inactive

CCN=C1C=CC(=C(c2ccc(N(CC)CC)cc2)c2ccc(N(CC)CC)cc2)c2ccccc21
Potency [1]: 0.542 µM (active)
Potency [2]: 0.121 µM (active)
Potency [3]: inactive
Potency [4]: 38.7 µM [cytotoxic] (active)
Potency [5]: 19.4 µM (active)
Potency [8]: 0.136 µM (active)
Potency [9]: 30.5 µM (active)
Potency [10]: 0.216 µM (active)
Potency [11]: 9.63 µM (active)
Potency [12]: inactive
Potency [13]: 24.2 µM (active)
Potency [16]: 154 nM (active)
Potency [18]: 5.42 µM (active)
Potency [19]: 21.7 µM (active)

CCc1cccc(C)c1
Potency [1]: inactive
Potency [2]: inactive
Potency [3]: inactive
Potency [4]: inactive
Potency [5]: inactive
Potency [6]: inactive
Potency [7]: inactive
Potency [8]: inactive
Potency [9]: inactive
Potency [10]: inactive
Potency [11]: inactive
Potency [12]: inactive
Potency [13]: inactive
Potency [16]: inactive
Potency [17]: inactive
Potency [18]: inactive
Potency [20]: inactive

CCOC(=O)N1CCC(=C2c3ccc(Cl)cc3CCc3cccnc32)CC1
Potency [1]: 26.6 µM (active) and 27.3 µM (active)
Potency [2]: 11.9 µM (active) and 9.69 µM (active)
Potency [3]: inactive
Potency [4]: 26.8 µM [inconclusive] (active)
Potency [5]: inactive
Potency [6]: inactive
Potency [8]: inactive and 61.1 µM (active)
Potency [9]: inactive
Potency [11]: inactive
Potency [16]: 49 µM (active) and 26.6 µM (active)
Potency [18]: 30.6 µM (active)
Potency [19]: inactive
